Source: PubChem BioAssay
Anesthetic bind = candidate novel general anesthetic via apoferritin binding | AID 485281 | 0.074% of 350,000 active | Potency, µM (highest dose often 77.5 µM), inactives show at the highest dose activity change, negative = displacement, usual class: inhibitors | P02791 | apoferritin/1-aminoanthracene competitive binding, fluorescence; also: potency is read from the fitted curve at half-maximal effect; % is scaled to controls: 0 for no effect and ±100 for the full control effect; nearly all actives have a fitted effect of over 20% in size
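Concentration-response curves derived by four-parameter Hill fitting of normalized fluorescence, where compounds displaced 1-AMA from 10 uM horse apoferritin following a brief 10 min room-temperature incubation; propofol titration acted as positive control.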
Nrf2 inh = blocks Nrf2 signaling; A549 ARE-Fluc reporter, luciferase luminescence, 18-24 h; Potency, µM (top dose mostly 46 µM), for inactives: at the top dose activity change, negative = inhibition, most hits filed as inhibitors; 2.1% of 360,000 active; AID 504444; also: potency is read from the fitted curve at half-maximal effect; % is scaled to controls: 0 for no effect and ±100 for the full control effect; nearly all actives have a fitted effect of over 60% in size
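Quantitative HTS in A549 cells stably bearing an antioxidant response element-firefly luciferase construct. Inhibition of Nrf2-driven transcription was scored by luminescence after 18-24 h of compound exposure at 37 °C.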
mIDH1 inhibitor = blocks human mutant IDH1 R132H enzyme; O75874; IDH1-R132H enzyme, NADPH consumption, diaphorase/resazurin fluorescence; Potency, µM (series often up to 76.6 µM), inactives show at the highest dose activity change, negative = inhibition, hits mostly inhibitors; 0.093% of 390,000 active; also: potency is read from the fitted curve at half-maximal effect; % is scaled to controls: 0 for no effect and ±100 for the full control effect; nearly all actives have a fitted effect of over 65% in size
Target sequence (O75874 whole entry R132H, stated change not applied): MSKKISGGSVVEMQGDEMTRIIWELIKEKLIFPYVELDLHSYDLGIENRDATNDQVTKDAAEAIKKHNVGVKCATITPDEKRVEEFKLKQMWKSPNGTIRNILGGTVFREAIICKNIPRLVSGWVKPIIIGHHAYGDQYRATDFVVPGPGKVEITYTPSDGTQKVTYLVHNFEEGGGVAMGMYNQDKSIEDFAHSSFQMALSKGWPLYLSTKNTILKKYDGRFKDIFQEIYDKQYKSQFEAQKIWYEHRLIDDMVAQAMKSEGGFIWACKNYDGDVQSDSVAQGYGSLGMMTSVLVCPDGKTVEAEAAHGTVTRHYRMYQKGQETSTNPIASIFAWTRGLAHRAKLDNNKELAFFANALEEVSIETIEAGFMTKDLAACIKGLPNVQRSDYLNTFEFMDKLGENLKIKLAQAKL
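IDH1-R132H (0.5 ug/mL) preincubated 30 min with compound, then NADPH (0.016 mM) and alpha-KG (2 mM) added; 80 min at RT, pH 7.5. Remaining NADPH coupled via diaphorase/resazurin to fluorescence (540/590 nm); concentration-response curves normalized to no-enzyme control.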
Giardia kill = Giardia lamblia killing; Giardia lamblia trophozoite viability; activity change, % at 7.66 µM, hits read low; 0.15% of 340,000 active; AID 540267; in the data active = activity change below about -80%; inconclusive = between about -30% and that limit;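 also: parasites exposed to compound for two days anaerobically before the ATP read; % is scaled to controls: 0 for no effect and ±100 for the full control effect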
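Media and compound were dispensed first, then trophozoites at 100 cells/well; plates sat 48 hrs at 37 deg C without oxygen before ATP luminescence reagent was added and read after 15-30 min at room temperature.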
Nrf2 ARE act = activates Nrf2 signaling. AREc32 ARE-luciferase reporter (MCF7-derived line), luminescence, 24 h. Potency, µM (doses to about 46.1 µM), for the others: at the highest dose activation, most hits filed as activators. 0.31% of 410,000 active. AID 624171; also: potency is read from the fitted curve at half-maximal effect; % of control where 0% means no effect; nearly all actives have a fitted effect of over 65% in size
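Steps: seed AREc32_Fluc cells (1000/well, 5% FBS OPTI-MEM); incubate overnight at 37 deg C; add 23 nL compound; incubate 24 hr; add Steady-Glo; hold 30 min RT; read luminescence.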
A549 viability = kills or reduces viability of A549 cells in Nrf2 counter-screen. A549 ARE-Fluc cells, CellTiter-Fluor viability, 18-24 h. Potency, µM (series often up to 46 µM), without a hit: at the top dose activity change, negative = cytotoxicity, actives largely listed as inhibitors. 0.16% of 390,000 active. AID 504648; also: potency is read from the fitted curve at half-maximal effect; % is scaled to controls: 0 for no effect and ±100 for the full control effect
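A549 ARE_Fluc cells in 5% FBS OPTI-MEM were exposed to compounds in concentration-response for 18-24 h at 37 deg C. Viability was read by CellTiter-Fluor fluorescence (Ex 405/Em 525) after 30 min, before the luciferase read.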
Starred values were filed as active, the others as inactive; ? = inconclusive; . = no result shown; ! = a repeat was not active; [ ] = remark or other dose. The list is not random: actives were taken first. Their share in the collection is about 2.3%. Unless noted, calls follow the shape of the dose curve; as a rule, active = well fitted curve in the direction sought with a large enough effect; inconclusive = small, poorly fitted or top-dose-only effect, or another doubt; inactive = no such curve, though single readings can be large; an effect the other way counts as inactive or inconclusive.

SMILES	Anesthetic bind	Nrf2 inh	mIDH1 inhibitor	Giardia kill	Nrf2 ARE act	A549 viability
C=C1C(=O)[C@@]23[C@H](O)C[C@@H]4C(C)(C)CC[C@H](O)[C@]4(C)[C@@H]2C[C@H](O)[C@@H]1[C@H]3O	-5%	15µM*	4%	-8	-2%	?
CCOC(=O)c1cc(-c2ccccc2)sc1NC(=O)COC(=O)c1ccc(Cl)c(S(N)(=O)=O)c1	-4%	23µM*	7%	9	0%	?
CC1(c2nnc(-c3ccncc3)o2)CC(c2ccc([N+](=O)[O-])cc2)=NO1 (configuration not stated)	-5%	12µM*	0%[38.3 µM]	1	-1%	2%
Cc1ccccc1/C=C1\C(=O)Nc2ccc(F)cc21	?	2.9µM*	13%	17	?	?
Cc1ccc(CNc2ncnc3ccc(-c4ccc5c(c4)OCO5)cc23)o1	.	0%	.	.	.	-4%
COc1ccc2nc(C)cc(N/N=C/c3ccc(F)cc3)c2c1	7%	1%	-9%	-81*	-1%	-9%
Cc1ccc(S(=O)(=O)c2nc(-c3ccccc3F)oc2NCc2ccccc2)cc1	6%	-4%	-4%	.	-1%	18%
CCN(CC)S(=O)(=O)c1cccc(NC(=O)C2SC(=Nc3ccc(C)cc3C)C(C(=O)NC(C)COC)=C2N)c1 (configuration not stated)	61%	21µM*	7%	-11	2%	?
O=C1c2ccccc2C(=O)N1c1ccccn1	.	?	.	13	.	2%
Cc1cc(Nc2ccccc2)nc(NCc2ccccc2)n1	?	-18%	-5%	-7	2%	19%
CC1CCN2c3cc(Cl)ccc3CC3(C(=O)OC(C)(C)OC3=O)C2C1 (configuration not stated)	.	-6%	.	0	.	11%
COc1ccc(-c2cc(=O)c3c(OC(C)=O)cc(OC(C)=O)cc3o2)cc1	25%	.	.	.	.	.
Cc1cccc2cc3c(N)c(C(=O)Nc4ccc(N5CCOCC5)cc4)sc3nc12	-12%	23µM*	2%	3	0%	-18%
COc1cccc(C2=Cc3ccc(F)cc3C(CC(C)=O)N2c2ccc(C#CC3(O)CCCCC3)cc2)c1 (configuration not stated)	.	.	.	.	4%	.
COc1ccc(/C=C/c2cccc[n+]2C)c(O)c1	2%	-23%	9%	4	3%	?
C/C(CC(=O)Nc1ccc(Cl)c(C(F)(F)F)c1)=N\NC(=O)c1cccc(O)c1	?	-17%	-1%	2	1%	-14%
Fc1ccc(NC(=S)N2CCN(C/C=C/c3ccccc3)CC2)c(F)c1	-8%	21µM*	-5%	11	6%	-30%
CCC(C)n1c(=N)c(S(=O)(=O)c2ccc(C)cc2)cc2c(=O)n3cc(C)ccc3nc21 (configuration not stated)	0%	-5%	6%	.	-1%	-5%
O=C1C(=O)C(c2ccc(O)cc2O)Oc2cc(O)cc(O)c21 (configuration not stated)	.	7%	.	9	.	-11%
C[n+]1c2n(c3ccccc31)N=C(c1cc(C(C)(C)C)c(O)c(C(C)(C)C)c1)CS2	?	18µM*	7%	-10	-2%	?
CC(C)(C)C(=O)N1CCN(c2nc3c(F)cccc3s2)CC1	-11%	.	-5%	.	4%	-2%
O=C1CC(/C=C/c2ccco2)=Nc2ccccc2N1	-19%	2%	-7%	5	11%	?
COC(=O)c1ccc2c(c1)C(C)(C)C(/C=C/c1ccccc1O)=[N+]2C	?	.	35µM*	10	?	?
NC(=O)N=Nc1c2[nH]c3ccccc3nc-2c2ccccc12	-10%	10µM*	-5%	1	10%	?
Cc1cc(NC(=O)c2c(F)cccc2F)n(-c2nc3ccccc3[nH]2)n1	-16%	?	-3%	-3	-2%	?
Cc1cc(C(=O)CN2C(=O)c3ccccc3S2(=O)=O)c(C)n1-c1ccccc1	-10%	?	-4%	-30	-2%	-7%
